The results in this text go back to PubChem BioAssay (Tox21).

Assay [1] is described as follows: qHTS assay to identify small molecule agonists of the TGF-beta/Smad signaling pathway - cell viability counter screen (AID 1346829). Further: top concentration of the series differs between compounds; nearly all actives have a fitted effect of over 45% in size. In outline: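 In parallel with the Smad reporter read, viability of HEK 293T cells stably carrying SBE-bla is quantified by ATP luminescence following 5 hr compound treatment.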
In general terms: In qHTS, concentration-response curves come from the screen itself.

The nature of assay [2]: qHTS assay to identify small molecule agonists of the TGF-beta/Smad signaling pathway (AID 1346859; active means well fitted activation curve with a large enough effect in the signal ratio in the repeat runs, not every such curve was filed as active; the % refers to the signal ratio; further: series mostly up to about 77 µM). In outline: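 After overnight seeding, SBE-bla HEK 293T cells are dosed with compounds in DMSO and kept 5 hr at 37 C, 5% CO2. LiveBLAzer-type FRET substrate is then applied for 2 hr at room temperature.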
For assay [3], the target named is Thyrotropin-releasing hormone receptor (Homo sapiens) (UniProt P34981). In words: qHTS assay to identify small molecule antagonists of the thyrotropin-releasing hormone receptor (TRHR) signaling pathway (AID 1346877; active means well fitted inhibition curve with a large enough effect in the repeat runs, not every such curve was filed as active; further: series mostly up to about 51 µM). In outline:
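TRHR-expressing HEK293 cells were seeded, cultured 18 h at 37 °C, then loaded with calcium dye for 2 h. Compounds were pre-incubated 5 min at room temperature before 1 nM TRH (final) was added, and kinetic fluorescence was recorded for 3 min.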

The target is the same in assay [4]. In words: qHTS assay to identify small molecule agonists of the thyrotropin-releasing hormone receptor (TRHR) signaling pathway (AID 1346891; calls by dose curve; further: series mostly up to about 58 µM). Put shortly: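 Compounds were tested as agonists at 15 concentrations, in triplicate, on TRHR-Hek293 cells; calcium-sensitive dye fluorescence was recorded for 3 min following addition.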
The nature of assay [5]: Human pregnane X receptor (PXR) small molecule agonists, qHTS cell viability counter screen (AID 1346977). Further: nearly all actives have a fitted effect of over 50% in size. In outline:
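Viability counter screen: CellTiter-Fluor signal in PXR-Luc HepG2 cells, 24hr compound exposure, 37C, 5% CO2.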

Assay [6] can be described thus: Caspase-3/7 induction in HepG2 cells by small molecules, qHTS assay (AID 1346978). Further: nearly all actives have a fitted effect of over 15% in size. Put shortly: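 Wild-type HepG2 cells (2,000/well) were settled 5 h at 37 C, 5% CO2, then exposed to compounds in DMSO for 17 h. Caspase-3/7 activity was read by luminescence 30 min after adding Caspase-Glo 3/7 reagent at room temperature.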
Assay [7] in a line: Caspase-3/7 induction in CHO-K1 cells by small molecules, qHTS cell viability counter screen (AID 1346979). Further: nearly all actives have a fitted effect of over 35% in size. In outline: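 Viability readout by fluorescence (CellTiter-Fluor) on wild-type CHO-K1 cells exposed for 16hr at 37C and 5% CO2 to compounds delivered in DMSO; reagent incubated 1hr before reading.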
Assay [8] is described as follows: Caspase-3/7 induction in CHO-K1 cells by small molecules, qHTS assay (AID 1346980). Further: nearly all actives have a fitted effect of over 15% in size. Put shortly:
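Wild-type cells were seeded at 1,500 per well and settled 5 hr at 37 C, 5% CO2, then exposed to DMSO-dissolved compounds for 17 hr. Caspase-Glo 3/7 reagent was added, and luminescence was read after 30min at room temperature.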

Assay [9] can be described thus: Caspase-3/7 induction in HepG2 cells by small molecules, qHTS cell viability counter screen (AID 1346981). Further: series mostly up to about 92 µM; nearly all actives have a fitted effect of over 30% in size. In outline:
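Wild-type HepG2 cells (2,000/well) were allowed to settle for 5 hr at 37 C, 5% CO2, then dosed with compounds in DMSO by pin transfer. After 16 hr at 37 C, CellTiter-Fluor was added and fluorescence read 1 hr later.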

The target in assay [10] is Nuclear receptor subfamily 1 group I member 2 (Homo sapiens) (UniProt O75469). In words: Human pregnane X receptor (PXR) small molecule agonists, qHTS assay (AID 1346982). Further: nearly all actives have a fitted effect of over 35% in size. Further: potency means the concentration at half of the fitted maximal effect. In outline: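 PXR-Luc HepG2 cells (CYP3A4 promoter-driven luciferase) were seeded in medium with 5% charcoal-stripped FBS, left 5 hr at 37 C, then exposed to compounds in DMSO for 24 hr. Luminescence was read after ONE-Glo addition.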

The target of assay [11] is Nuclear receptor subfamily 1 group I member 2 (Rattus norvegicus) (UniProt Q9R1A7). In words: Rat pregnane X receptor (rPXR) activation by small molecules, qHTS assay (AID 1346983). Further: nearly all actives have a fitted effect of over 20% in size. Conditions: rPXR luciferase reporter cells, One-Glo luminescence, 24 h; active compounds read high. Put shortly: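 Cell-based rPXR luciferase reporter assay, 2,000 cells per well, rested 5hr at 37 C before compound addition in DMSO, then 24 hr at 37 C. One-Glo reagent was added and luminescence read after 30 min at room temperature.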

For assay [12], the target named is Nuclear receptor subfamily 1 group I member 2 (Homo sapiens) (UniProt O75469). In words: Human pregnane X receptor (PXR) activation by small molecules, qHTS assay (AID 1346985). Further: nearly all actives have a fitted effect of over 40% in size. Put shortly: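 DPX-2 cells (HepG2 co-transfected with a PXR response element and a CYP3A4-promoter luciferase construct) were seeded at 2,000 per well, rested 5 hr at 37C, then exposed to DMSO-dissolved compounds for 24 hr. Activation was read as luciferase luminescence.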

In assay [13] the target is Cytochrome P450 2D6 (Homo sapiens) (UniProt P10635). In words: Cytochrome P450 Family 2 Subfamily D Member 6 (CYP2D6) small molecule antagonists: luciferase reporter qHTS assay (AID 1671196). Further: nearly all actives have a fitted effect of over 50% in size. Further: potency means the concentration at half of the fitted maximal effect. On activity change, negative = inhibition: series mostly up to about 120 µM. In outline:
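CYP2D6 enzyme–substrate mix was held with compound for 10 min at room temperature, then NADPH regeneration solution was added and the reaction ran 1 h at room temperature. Luciferin product was detected by luminescence after 20 min with detection reagent.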
(In general: A reporter such as luciferase makes a cellular process visible.)

In assay [14] the target is Cytochrome P450 2C9 (Homo sapiens) (UniProt P11712). In words: Cytochrome P450 Family 2 Subfamily C Member 9 (CYP2C9) small molecule antagonists: luciferase reporter qHTS assay (AID 1671198). Further: nearly all actives have a fitted effect of over 50% in size. Further: potency means the concentration at half of the fitted maximal effect. On activity change, negative = inhibition: series mostly up to about 120 µM. In outline:
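CYP2C9 activity was measured with a P450-Glo proluciferin substrate. Enzyme–substrate mix was held with compound for 10 min at room temperature, then NADPH regeneration solution was added for 1 h at 37C. Luciferin product was read as luminescence.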

Assay [15] deals with Voltage-gated inwardly rectifying potassium channel KCNH2 (Homo sapiens) (UniProt Q12809). In words: Human Ether-a-go-go-Related Gene (hERG) channel small molecule antagonists: fluorescence cell-based qHTS assay (AID 1671200).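 Further: hERG-expressing U2OS cells given a thallium stimulus after FluxOR II dye loading; series mostly up to about 77 µM; nearly all actives have a fitted effect of over 50% in size.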 In outline: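 Thallium served as the potassium surrogate; its influx into dye-loaded U2OS cells carrying the channel was measured by fluorescence over 2 min.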

The target of assay [16] is Cytochrome P450 3A4 (Homo sapiens) (UniProt P08684). In words: Cytochrome P450 Family 3 Subfamily A Member 4 (CYP3A4) small molecule antagonists: luciferase reporter qHTS assay (AID 1671201). Further: nearly all actives have a fitted effect of over 50% in size. Further: potency means the concentration at half of the fitted maximal effect. On activity change, negative = inhibition: series mostly up to about 120 µM. Put shortly:
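Relative luminescence units after 20 min with luciferin detection reagent served as read-out. Beforehand, CYP3A4 turned over a proluciferin substrate for 1 h at room temperature with NADPH regeneration, following 10 min compound preincubation.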

The target in assay [17] is Cytochrome P450 2C19 (Homo sapiens) (UniProt P33261). In words: Cytochrome P450 Family 2 Subfamily C Member 19 (CYP2C19) small molecule antagonists: luciferase reporter qHTS assay (AID 1671197). Further: nearly all actives have a fitted effect of over 65% in size. Further: potency means the concentration at half of the fitted maximal effect. On activity change, negative = inhibition: series mostly up to about 120 µM. In outline: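 Compounds were tested on CYP2C19 activity via proluciferin conversion to luciferin. The 37C, 1 h reaction followed NADPH addition; detection reagent stopped it.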

Assay [18] concerns the target Cytochrome P450 1A2 (Homo sapiens) (UniProt P05177). In words: Cytochrome P450 Family 1 Subfamily A Member 2 (CYP1A2) small molecule antagonists: luciferase reporter qHTS assay (AID 1671199). Further: nearly all actives have a fitted effect of over 50% in size. Further: potency means the concentration at half of the fitted maximal effect. On activity change, negative = inhibition: series mostly up to about 120 µM. Put shortly: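 Human CYP1A2 activity measured with a P450-Glo proluciferin substrate; compounds in DMSO preincubated 10 min at room temperature with enzyme-substrate mix, then NADPH regeneration system added for 1 h. Luciferin detection reagent, 20 min, luminescence read.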

For assay [19], the target named is Nuclear receptor subfamily 1 group I member 2 (Homo sapiens) (UniProt O75469). In words: CYP3A4 induction through human pregnane X receptor (PXR) by small molecules, qHTS assay (AID 1346984). Further: nearly all actives have a fitted effect of over 40% in size. In outline:
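DPX-2 cells (HepG2 co-transfected with PXR and CYP3A4 promoter-luciferase) treated with compounds 24 h at 37C; luciferin-IPA CYP3A4 substrate 3uM final added for 3 h, then One-Glo; luminescence read. qHTS format.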

Molecules are shown by their SMILES. A number with no mark means an inactive call. Results filed as inconclusive are left out. The source made the active and inactive calls. Unless noted, the call rests on the fitted dose curve; in most records, active means well fitted curve in the direction sought with a large enough effect in the repeat runs; inconclusive means weak or mixed curves; inactive means no such curve, though single readings can be large; an effect the other way counts as inactive or inconclusive.
On the % scale 0 is the no-effect control and ±100 the full control effect.

Chain of Cytochrome P450 3A4 (Homo sapiens) (P08684 whole entry, looked up): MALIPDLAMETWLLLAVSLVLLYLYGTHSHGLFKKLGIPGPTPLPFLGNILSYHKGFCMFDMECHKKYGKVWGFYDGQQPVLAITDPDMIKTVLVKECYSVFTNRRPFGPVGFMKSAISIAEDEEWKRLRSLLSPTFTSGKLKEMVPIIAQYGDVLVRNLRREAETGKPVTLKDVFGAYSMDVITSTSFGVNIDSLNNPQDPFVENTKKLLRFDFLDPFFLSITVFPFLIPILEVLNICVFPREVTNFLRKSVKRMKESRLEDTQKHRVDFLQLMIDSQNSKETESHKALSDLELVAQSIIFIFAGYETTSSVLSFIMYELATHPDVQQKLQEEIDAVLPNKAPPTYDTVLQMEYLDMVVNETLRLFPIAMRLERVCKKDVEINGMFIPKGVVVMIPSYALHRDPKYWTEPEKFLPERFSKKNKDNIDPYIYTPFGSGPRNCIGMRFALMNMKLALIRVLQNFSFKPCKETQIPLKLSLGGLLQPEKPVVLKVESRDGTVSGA
Chain of Cytochrome P450 2D6 (Homo sapiens) (P10635 whole entry, looked up): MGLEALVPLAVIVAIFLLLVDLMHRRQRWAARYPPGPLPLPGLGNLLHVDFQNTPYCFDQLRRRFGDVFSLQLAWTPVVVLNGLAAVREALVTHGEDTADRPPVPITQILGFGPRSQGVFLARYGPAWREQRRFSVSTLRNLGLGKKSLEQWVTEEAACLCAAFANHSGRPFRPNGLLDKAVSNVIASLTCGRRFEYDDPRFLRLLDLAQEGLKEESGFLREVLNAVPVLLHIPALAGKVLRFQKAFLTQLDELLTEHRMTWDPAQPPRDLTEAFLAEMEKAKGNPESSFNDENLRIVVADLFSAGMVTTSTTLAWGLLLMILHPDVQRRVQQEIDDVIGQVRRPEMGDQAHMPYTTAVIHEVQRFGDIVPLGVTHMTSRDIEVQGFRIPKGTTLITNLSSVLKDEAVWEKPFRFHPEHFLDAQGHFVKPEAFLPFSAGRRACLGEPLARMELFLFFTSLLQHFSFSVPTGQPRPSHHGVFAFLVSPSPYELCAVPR
Chain of Cytochrome P450 2C19 (Homo sapiens) (P33261 whole entry, looked up): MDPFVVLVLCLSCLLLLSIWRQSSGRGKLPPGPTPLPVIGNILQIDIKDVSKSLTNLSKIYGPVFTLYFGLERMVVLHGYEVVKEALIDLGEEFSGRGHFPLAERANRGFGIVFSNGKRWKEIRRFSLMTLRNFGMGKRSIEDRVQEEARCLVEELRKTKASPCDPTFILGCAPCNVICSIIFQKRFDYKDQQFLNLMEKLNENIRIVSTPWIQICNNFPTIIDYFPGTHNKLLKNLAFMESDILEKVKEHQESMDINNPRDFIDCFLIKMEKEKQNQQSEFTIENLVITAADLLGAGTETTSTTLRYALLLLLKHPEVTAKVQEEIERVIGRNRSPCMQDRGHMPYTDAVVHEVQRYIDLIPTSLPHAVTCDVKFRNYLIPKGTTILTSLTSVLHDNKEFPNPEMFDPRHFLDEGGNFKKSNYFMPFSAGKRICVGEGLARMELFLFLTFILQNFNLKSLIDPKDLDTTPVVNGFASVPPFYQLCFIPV
Chain of Cytochrome P450 1A2 (Homo sapiens) (P05177 whole entry, looked up): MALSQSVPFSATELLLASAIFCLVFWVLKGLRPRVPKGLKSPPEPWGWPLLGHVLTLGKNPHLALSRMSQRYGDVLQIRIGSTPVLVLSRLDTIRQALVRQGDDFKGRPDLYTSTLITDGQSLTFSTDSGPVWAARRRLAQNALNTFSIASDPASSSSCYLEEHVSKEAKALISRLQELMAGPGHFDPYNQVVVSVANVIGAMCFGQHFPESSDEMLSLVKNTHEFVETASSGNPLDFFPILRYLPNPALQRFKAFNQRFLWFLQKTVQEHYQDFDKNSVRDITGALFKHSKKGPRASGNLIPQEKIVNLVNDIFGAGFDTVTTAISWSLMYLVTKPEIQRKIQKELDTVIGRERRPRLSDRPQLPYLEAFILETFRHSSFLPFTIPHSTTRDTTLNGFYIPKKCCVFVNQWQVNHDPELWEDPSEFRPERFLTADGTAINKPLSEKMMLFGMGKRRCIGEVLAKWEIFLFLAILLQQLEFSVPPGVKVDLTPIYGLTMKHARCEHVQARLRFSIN
Chain of Nuclear receptor subfamily 1 group I member 2 (Homo sapiens) (O75469 whole entry, looked up): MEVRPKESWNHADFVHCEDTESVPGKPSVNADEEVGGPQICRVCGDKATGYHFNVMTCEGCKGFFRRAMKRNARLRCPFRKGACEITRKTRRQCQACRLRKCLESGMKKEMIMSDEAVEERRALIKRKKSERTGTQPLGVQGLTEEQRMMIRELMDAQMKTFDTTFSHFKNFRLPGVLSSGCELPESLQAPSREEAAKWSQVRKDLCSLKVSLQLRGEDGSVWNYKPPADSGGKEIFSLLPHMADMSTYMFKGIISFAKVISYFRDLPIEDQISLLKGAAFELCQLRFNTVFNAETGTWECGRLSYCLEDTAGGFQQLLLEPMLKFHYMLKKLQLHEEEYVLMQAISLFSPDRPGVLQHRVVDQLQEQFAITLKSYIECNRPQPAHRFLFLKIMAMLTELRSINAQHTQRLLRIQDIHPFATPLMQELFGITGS
Chain of Thyrotropin-releasing hormone receptor (Homo sapiens) (P34981 whole entry, looked up): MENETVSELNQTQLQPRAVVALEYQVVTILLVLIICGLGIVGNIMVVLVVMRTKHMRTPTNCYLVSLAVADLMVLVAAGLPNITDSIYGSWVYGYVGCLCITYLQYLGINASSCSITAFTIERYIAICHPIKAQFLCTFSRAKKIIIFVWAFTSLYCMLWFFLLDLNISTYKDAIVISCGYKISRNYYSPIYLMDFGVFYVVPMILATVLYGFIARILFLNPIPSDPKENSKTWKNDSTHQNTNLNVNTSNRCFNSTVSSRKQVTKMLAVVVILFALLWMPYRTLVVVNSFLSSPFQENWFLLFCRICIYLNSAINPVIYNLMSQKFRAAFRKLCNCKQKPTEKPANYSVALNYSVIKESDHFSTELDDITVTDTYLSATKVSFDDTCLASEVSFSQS
Chain of Cytochrome P450 2C9 (Homo sapiens) (P11712 whole entry, looked up): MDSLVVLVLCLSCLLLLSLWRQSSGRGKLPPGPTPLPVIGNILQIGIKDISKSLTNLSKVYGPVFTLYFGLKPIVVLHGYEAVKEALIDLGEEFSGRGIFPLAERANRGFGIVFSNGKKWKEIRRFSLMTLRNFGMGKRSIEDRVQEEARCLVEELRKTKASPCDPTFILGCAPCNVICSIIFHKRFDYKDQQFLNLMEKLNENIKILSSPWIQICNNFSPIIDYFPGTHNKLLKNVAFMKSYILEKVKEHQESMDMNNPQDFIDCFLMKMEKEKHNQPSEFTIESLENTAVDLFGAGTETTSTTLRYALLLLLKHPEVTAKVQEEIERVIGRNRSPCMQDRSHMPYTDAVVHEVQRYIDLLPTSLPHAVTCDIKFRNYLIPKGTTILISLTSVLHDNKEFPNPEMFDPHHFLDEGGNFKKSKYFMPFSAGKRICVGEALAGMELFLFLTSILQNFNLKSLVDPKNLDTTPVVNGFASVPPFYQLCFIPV
Chain of Voltage-gated inwardly rectifying potassium channel KCNH2 (Homo sapiens) (Q12809 whole entry, looked up): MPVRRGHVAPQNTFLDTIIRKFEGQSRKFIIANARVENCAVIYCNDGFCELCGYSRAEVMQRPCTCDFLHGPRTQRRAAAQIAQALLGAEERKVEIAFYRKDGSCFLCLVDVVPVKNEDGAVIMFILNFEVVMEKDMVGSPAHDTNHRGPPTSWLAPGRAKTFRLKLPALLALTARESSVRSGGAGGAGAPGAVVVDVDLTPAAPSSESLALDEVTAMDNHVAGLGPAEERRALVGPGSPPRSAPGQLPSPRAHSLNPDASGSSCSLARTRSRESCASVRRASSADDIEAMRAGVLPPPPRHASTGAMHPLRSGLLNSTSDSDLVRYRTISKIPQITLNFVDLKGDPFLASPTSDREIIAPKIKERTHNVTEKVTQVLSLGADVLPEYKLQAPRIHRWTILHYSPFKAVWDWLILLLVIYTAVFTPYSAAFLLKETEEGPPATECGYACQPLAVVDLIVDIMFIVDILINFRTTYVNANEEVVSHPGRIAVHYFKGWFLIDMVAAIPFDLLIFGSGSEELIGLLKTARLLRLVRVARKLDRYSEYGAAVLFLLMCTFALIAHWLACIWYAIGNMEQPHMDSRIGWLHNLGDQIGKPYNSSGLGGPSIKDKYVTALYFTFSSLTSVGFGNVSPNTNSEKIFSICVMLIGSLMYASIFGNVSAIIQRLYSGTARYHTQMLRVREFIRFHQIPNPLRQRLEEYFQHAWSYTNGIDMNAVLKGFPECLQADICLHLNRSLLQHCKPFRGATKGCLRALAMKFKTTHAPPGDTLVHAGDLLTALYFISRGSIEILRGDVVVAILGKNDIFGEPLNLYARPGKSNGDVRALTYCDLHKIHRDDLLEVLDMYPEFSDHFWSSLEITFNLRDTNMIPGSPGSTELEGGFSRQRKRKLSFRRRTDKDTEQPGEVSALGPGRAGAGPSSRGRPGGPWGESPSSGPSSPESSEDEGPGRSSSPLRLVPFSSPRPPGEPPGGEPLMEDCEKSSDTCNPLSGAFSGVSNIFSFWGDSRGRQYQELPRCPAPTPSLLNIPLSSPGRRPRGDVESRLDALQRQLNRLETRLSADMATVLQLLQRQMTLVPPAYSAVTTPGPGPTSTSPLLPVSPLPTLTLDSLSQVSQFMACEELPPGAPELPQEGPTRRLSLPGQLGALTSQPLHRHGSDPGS
Chain of Nuclear receptor subfamily 1 group I member 2 (Rattus norvegicus) (Q9R1A7 whole entry, looked up): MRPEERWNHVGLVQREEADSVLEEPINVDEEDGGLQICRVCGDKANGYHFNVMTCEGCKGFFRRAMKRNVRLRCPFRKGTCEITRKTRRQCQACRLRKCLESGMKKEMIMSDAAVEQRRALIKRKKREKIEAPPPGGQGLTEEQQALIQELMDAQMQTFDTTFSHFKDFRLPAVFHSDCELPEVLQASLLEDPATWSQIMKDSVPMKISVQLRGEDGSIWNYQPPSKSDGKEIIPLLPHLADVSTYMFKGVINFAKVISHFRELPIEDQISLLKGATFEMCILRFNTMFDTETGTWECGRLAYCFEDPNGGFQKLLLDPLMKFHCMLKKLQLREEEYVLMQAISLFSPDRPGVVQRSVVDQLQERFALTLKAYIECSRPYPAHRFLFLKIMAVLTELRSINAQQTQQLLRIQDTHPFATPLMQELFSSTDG

For `N[C@@H](Cc1ccc(O)cc1)C(=O)O`, the activity change, negative = cytotoxicity is 9.15% [at 6.97 µM] in [1], -1.74% [at 8.39 µM] in [5], 1.62% [at 8.39 µM] in [7] and -1.35% [at 8.39 µM] in assay [9]. The results for the activation in assay [2], in assay [4] and in assay [10] were 4.2% [at 6.97 µM], -0.36% [at 5.23 µM] and -5.23% [at 8.39 µM], respectively. In [3], the activity, negative = inhibition was -2.4% [at 4.65 µM]. The caspase activation in [6] was -1.72% [at 8.39 µM]. Further, in assay [8], the caspase-3/7 activation is -1.08% [at 8.39 µM]. Moreover, in [11], the max activation was 3.66%. Besides, the Potency result in assay [12] was “inactive”.
In the case of `CCCSSCCC`, the molecule was classed as inactive in [1], in assay [2], in assay [3], in assay [4], in assay [5] and in assay [6]. Also, the molecule was classed as inactive in [8] and in assay [9]. Further, the Potency result in [7], in assay [10], in assay [13], in assay [14], in assay [15] and in [16] was “inactive” throughout.
As to `Cc1ccc(C(C)NC(=O)[C@@H](NC(=O)OC(C)C)C(C)C)cc1` (some centres not stated), the molecule was called inactive in assay [1], in assay [2], in assay [3], in assay [4], in [5] and in assay [6]. The call in assay [8] and in [9] was inactive. Besides, the Potency result in [7] and in assay [15] was “inactive” in each case. Besides, the Potency in assay [10] was 21.6 µM (active); in [13], 35.5 µM (active); in [17], 56.2 µM (active); in [14], 31.6 µM (active); in assay [16], 3.55 µM (active).
In the case of `CC1OCCC1=O` (configuration not stated), the outcome in [1], in [2], in assay [3], in [4], in assay [5] and in assay [6] was inactive. Besides, the molecule was classed as inactive in assay [8] and in [9]. For the same molecule, the Potency result in assay [7], in [10], in [17], in assay [14], in assay [18] and in assay [15] was “inactive” each time. Also, in assay [16], the Potency entry is “inactive”.
`C[C@]12CCC(=O)C=C1CC[C@H]1[C@@H]3CC[C@](O)(C(=O)CO)[C@@]3(C)C[C@H](O)[C@@]12F`: the outcome in assay [1], in assay [2], in assay [3], in [4], in [5] and in assay [6] was inactive. The molecule was classed as inactive in assay [8] and in assay [9]. Moreover, the Potency result in assay [7], in [10], in [19], in assay [12], in [17] and in assay [18] was “inactive” each time. For the same molecule, the Potency entry in assay [15] was “inactive”.
For `O=C1c2ccccc2C(=O)c2cc(Cl)ccc21`, the activity change, negative = cytotoxicity is 7.07% [at 6.97 µM] in [1], -0.0384% [at 8.39 µM] in assay [5], 9.78% [at 8.39 µM] in assay [7] and 3.18% [at 8.39 µM] in assay [9]. The results for the activation in assay [2], in [4] and in assay [10] were 1.62% [at 6.97 µM], 0.0495% [at 5.23 µM] and 8.25% [at 8.39 µM], respectively. Also, the activity, negative = inhibition in assay [3] was -0.75% [at 4.65 µM]. The caspase activation in [6] is -1.72% [at 8.39 µM]. Also, the caspase-3/7 activation in [8] was -0.328% [at 8.39 µM]. Moreover, the activity change, negative = inhibition in assay [13] is -1.33% [at 10.5 µM]; in assay [14], -13.1% [at 10.5 µM]; in assay [15], -0.029% [at 6.97 µM]; in assay [16], 5.17% [at 10.5 µM]. Also, the Potency in [18] was 0.138 µM (active).
Consider `O/N=C/C=N/O`, for which the molecule was classed as inactive in assay [1], in assay [2], in assay [3], in assay [4], in assay [5] and in assay [6]. Besides, the outcome in assay [8] and in assay [9] was inactive. The Potency entry in assay [7], in assay [10], in [17], in assay [14], in assay [18] and in assay [15] was “inactive” each time. For the same molecule, in assay [16], the Potency entry is “inactive”. Moreover, in assay [13], the Potency was 39.9 µM (active).
Turning to `CCC(C(=O)OCCN1CCOC(c2ccccc2)C1C)c1ccccc1` (configuration not stated), the call in assay [1], in assay [2], in [3], in assay [4], in assay [5] and in [6] was inactive. For the same molecule, the molecule was classed as inactive in assay [8] and in assay [9]. Also, the Potency entry in [7], in assay [18] and in assay [15] was “inactive” in each case. Besides, the Potency was 33.5 µM (active) in assay [10], 5.49 µM (active) in assay [13], 1.38 µM (active) in assay [17] and 4.9 µM (active) in assay [14].
